# Data from PubChem BioAssay (NCATS).
# Results filed as inconclusive are left out. A call without a number means that no potency is given here. Activity calls are given as the source filed them. Calls come from the whole dose curve; as a rule, active = well fitted curve in the direction sought with a large enough effect; inconclusive = small, poorly fitted or top-dose-only effect, or another doubt; inactive = no such curve, though single readings can be large; an effect the other way counts as inactive or inconclusive.
# Experiments:
# [1] = test system: Nanoluciferase (engineered Oplophorus gracilirostris luciferase); experiment: Primary Nanoluciferase (NLuc) qHTS assay for identification of artifact compounds. (AID 1845222); conditions: NLuc-conditioned medium, Nano-Glo luminescence, 5 min; series mostly up to 54.1 µM;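 note: NLuc secreted into diluted conditioned medium of S16 cells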
# Method in brief: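 NLuc from S16 cell medium (1:55) plus test compounds, 15 min, room temperature. Luminescence after Nano-Glo (1:100) addition, 5 min.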
# [2] = Primary redox qHTS assay for identification of artifact compounds. (AID 1845223); conditions: Amplex Red/HRP redox cycling with DTT, fluorescence; series mostly up to 53.8 µM
# Method in brief: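 Amplex Red (25 uM) and HRP (250 mU/mL) in HBSS, with compounds for 15 min, then 250 uM DTT for 30 min, room temperature, dark. Fluorescence 525/598 nm read; normalized to DMSO and 10 uM DA3003; Hill fit.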
SMILES,Potency [1],Potency [2]
O=C(O)Cn1nnc(-c2ccc(CN(CCCCOc3ccc(CN4CCCC4)cc3)CCc3ccccc3)cc2)n1,inactive,inactive
C=CCC1=C[C@]2(OC)[C@H](C)[C@@H](c3ccc(OC)c(OC)c3)O[C@]2(OC)CC1=O,inactive,inactive
CC1C(=O)OCC2=CC[N+]3([O-])CCC(OC(=O)C(C)(O)C1(C)O)C23 (stereo unspecified),inactive,inactive
C[C@@H]1C[C@@H](O)[C@@]23CO[C@]2(CO)CCC[C@@H]3[C@@]12C[C@@H](c1ccoc1)OC2=O,inactive,inactive
CC(C)C[C@H](NC(=O)[C@@H]1O[C@H]1C(=O)O)C(=O)NCCCCN=C(N)N,inactive,inactive
Cc1oc(S(=O)(=O)N2CCCCC2)cc1NC(=O)Nc1ccccc1,inactive,inactive
COC(=O)C1(O)C(OC(C)=O)CCC2C3(CC(c4ccoc4)OC3=O)C(C)=CCC21C(=O)OC (stereo unspecified),inactive,inactive
CC(=O)/C=C/[C@H]1[C@](C)(O)[C@@H](O)[C@H](O)C2C(C)(C)CCC[C@@]21C (stereo partly specified),inactive,inactive
O=C(O)c1ccnc2cc(-c3nc4ccccc4n3CCN3CCCCC3)sc12,inactive,inactive
CC(=O)c1c(C)cccc1O[C@@H]1O[C@H](CO)[C@@H](O)[C@H](O)[C@H]1O,inactive,inactive
CCCNCCOc1ccc(NC(=O)c2c[nH]c3c2C(=O)CCC3)cc1F,inactive,inactive
O=C(O)CCc1ccc(NCc2cccc3c2CCCN3CCOc2ccccc2)cc1F,inactive,inactive
C/C=C(\C)C(=O)OC1C2(O)CC3=C4CC(=O)OC(c5ccoc5)C4(C)CCC3C(C)(C2=O)C(C(OC(C)=O)C(=O)OC)C1(C)C (stereo unspecified),inactive,inactive
